# Bioassay records from PubChem.
# NR3A LBD binder – NR3A (human) ligand-binding domain modulation. NR3A LBD differential scanning fluorimetry, Tm shift; 0% = protein alone, 100% = glycine-bound protein. Tm shift relative to glycine control, % at 25 µM. actives 2.5% (n = 340,000). AID 1259313;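 active means melting temperature shift of at least 10% of the positive control shift, at one fixed dose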
# AHR act – activates the human aryl hydrocarbon receptor. AHR-responsive luciferase reporter cells, luminescence. P35869. actives 2.5% (n = 320,000). activation, % at 5 µM; in the data active means activation above about 47%;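 further: 0% = vehicle wells and 100% = reference agonist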
# Target sequence (P35869 whole entry, looked up): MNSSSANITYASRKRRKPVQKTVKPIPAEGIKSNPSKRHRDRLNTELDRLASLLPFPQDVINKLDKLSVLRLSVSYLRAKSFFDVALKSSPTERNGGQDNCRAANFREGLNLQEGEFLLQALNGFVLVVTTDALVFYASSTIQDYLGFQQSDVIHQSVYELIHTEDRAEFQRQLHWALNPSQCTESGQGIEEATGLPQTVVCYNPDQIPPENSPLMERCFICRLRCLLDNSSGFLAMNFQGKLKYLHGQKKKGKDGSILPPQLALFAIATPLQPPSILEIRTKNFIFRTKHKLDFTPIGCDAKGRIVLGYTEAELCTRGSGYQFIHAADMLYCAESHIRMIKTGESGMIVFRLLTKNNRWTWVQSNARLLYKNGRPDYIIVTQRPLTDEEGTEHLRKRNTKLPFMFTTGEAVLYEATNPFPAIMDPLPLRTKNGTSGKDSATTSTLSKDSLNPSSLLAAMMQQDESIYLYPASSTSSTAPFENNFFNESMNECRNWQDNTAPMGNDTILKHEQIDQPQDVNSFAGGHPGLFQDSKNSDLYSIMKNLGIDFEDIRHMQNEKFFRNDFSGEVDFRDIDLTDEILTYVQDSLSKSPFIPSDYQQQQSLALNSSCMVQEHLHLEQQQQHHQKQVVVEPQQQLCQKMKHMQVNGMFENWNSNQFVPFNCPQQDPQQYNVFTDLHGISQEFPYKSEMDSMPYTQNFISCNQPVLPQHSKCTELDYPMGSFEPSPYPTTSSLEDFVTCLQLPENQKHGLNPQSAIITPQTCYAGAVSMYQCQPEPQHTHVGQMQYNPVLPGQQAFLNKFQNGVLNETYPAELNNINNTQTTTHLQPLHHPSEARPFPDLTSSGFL
# H9c2 protect – myocardial damage modulation in H9c2 cells; protection from H2O2 cell death, % at 20 µM; H9c2 cardiomyocytes, H2O2 injury protection, ATPLite, 2 h; actives 0.63% (n = 360,000); AID 588492;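 active means compounds giving at least 50% protection of heart cells from peroxide-induced death in the single-dose screen, raw or plate-pattern-corrected value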;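 further: 0% = DMSO wells with peroxide and 100% = DMSO wells without peroxide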
# AI-2 QS modul – modulates the Vibrio harveyi AI-2 quorum sensing system. Vibrio harveyi JMH597 AI-2 luminescence/OD600 ratio, 9 h; active compounds read low; strain lacks LuxN and CqsS sensors; 0 = neutral-control median. activity change, % at 7.5 µM. actives 0.4% (n = 300,000). AID 2094; in the data active means activity change below about -75%, passing the limit was not always enough; inconclusive means no clear call, values can overlap the other calls;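 further: luminescence divided by OD600 gain over 9 h not by final OD600 alone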
# NTR1 agonist – NTR1 (human) agonism; P30989; NTR1-U2OS beta-arrestin-GFP spot imaging, agonist mode; activation, % at 20 µM; actives 0.17% (n = 330,000);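 active means activation at or above 40% of the spot to cytoplasm intensity ratio, with at least 20 cells analyzed; inconclusive means wells under 20 cells, flagged as cytotoxic or low count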;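 further: 0% = DMSO without peptide and 100% = 100 nM NTR1 peptide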
# Mot1-301 SUMO – inhibitors of SUMOylation pathway: yeast Mot1-301 growth rescue. AID 2716. growth rescue, % at 18.8 µM. S. cerevisiae Mot1-301 growth rescue, ATP luminescence, 38.5C; percent above DMSO median, 100 means doubled. actives 1% (n = 320,000);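 active means every valid replicate shows activation above 250% relative to neutral control wells; inactive means the rest, any valid replicate at or below 250%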;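 further: OY570 slx delta 5 strain wells were the positive control but not used for scaling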
# JMH597 growth – retest: inhibitors of Vibrio harveyi JMH597 growth; OD600 absorbance, 9 h; lacks LuxN and CqsS sensors; actives 1% (n = 750); growth inhibition, % at 7.5 µM; shares compounds with AI-2 QS modul;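 active means every replicate shows growth inhibition above 50%; inconclusive means at least half, but not all, replicates pass that cutoff; inactive means fewer than half of replicates pass it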
# BB721 lum counter – retest counter-screen: BB721 constitutive quorum sensing luminescence decrease; shares compounds with AI-2 QS modul; actives 95% (n = 750); inhibition, % at 7.5 µM; Vibrio harveyi BB721 luminescence, 9 h; AID 2727;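 active means inhibition above about 80% in every replicate, not just on average, limit read from the data; inconclusive means at least half of replicates past the limit, but not all; inactive means fewer than half of replicates past the limit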
# BB721 growth rt – retest: blocks Vibrio harveyi BB721 growth. shares compounds with AI-2 QS modul. OD600 absorbance, 9 h. growth inhibition, % at 7.5 µM. actives 3% (n = 750). AID 2728;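 active means every replicate shows growth inhibition above 50%; inconclusive means at least half but not all replicates above 50% inhibition; inactive means under half of replicates above 50% inhibition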
# AI-2 QS JMH597 – Vibrio harveyi AI-2 signaling luminescence modulation – JMH597 strain, confirmation; actives 97% (n = 750); shares compounds with AI-2 QS modul; inhibition, % at 7.5 µM; AID 2736; Vibrio harveyi JMH597 AI-2 quorum sensing luminescence, 9 h; luxN and CqsS knockout, AI-2 only;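 active means every replicate shows more than 75% inhibition of signal versus neutral control wells; inconclusive means half to three quarters of replicates exceed 75% inhibition; inactive means fewer than half of replicates exceed 75% inhibition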
# Numbers without * were called inactive; u = inconclusive; x = no result shown. Hits are enriched below; roughly 6.2% of the tested compounds scored in any of these assays.
SMILES,NR3A LBD binder,AHR act,H9c2 protect,AI-2 QS modul,NTR1 agonist,Mot1-301 SUMO,JMH597 growth,BB721 lum counter,BB721 growth rt,AI-2 QS JMH597
CCCCOc1cccc2c(=O)n(CC(=O)Nc3ccc4c(c3)OCCO4)ccc12,x,x,-10,x,x,x,x,x,x,x
CC1(C(=O)NS(=O)(=O)c2ccc(Cl)cc2)CCN1C(=O)C1CC1 (centres undefined),x,x,-10,x,x,x,x,x,x,x
O=C(CCc1ccccc1)Nc1cc(Cl)ccc1O,-4,-3,-7,-97*,1,10,47,100*,46,100*
COc1ccc(C(CC(=O)c2ccc(O)cc2)S(=O)(=O)c2ccc(C)cc2)cc1 (centres undefined),5,1,-11,-91*,2,-12,3,96*,-13,97*
COc1ccc(CCN2CCCn3c2nc2c3c(=O)n(CC(N)=O)c(=O)n2C)cc1OC,0,x,-5,2,0,6,x,x,x,x
CN1CC(=O)N(CC(=O)Nc2ccc(Cl)c(C(F)(F)F)c2)C1=O,1,5,-1,-96*,-1,3,19,99*,13,99*
O=C(C#Cc1ccccc1)NCc1ccccc1F,-1,x,-4,-85*,-1,-17,16,94*,15,95*
O=C(NCc1cccnc1)c1ccc(COc2ccccc2Br)cc1,0,-9,-25,8,1,28,x,x,x,x
O=C1/C(=C/c2ccccc2Cl)SC(=S)N1CCCC(=O)N(CCO)c1ccccc1,-14,-6,-14,17,30,-12,x,x,x,x
Cc1ccc(-c2noc(CNS(=O)(=O)c3ccccc3)n2)cc1,-2,2,0,-26,1,11,x,x,x,x
COc1ccc(C(=O)Nc2cc(=O)n(C)c(=O)n2C)cc1,-1,2,8,18,1,-2,x,x,x,x
CC1(c2ccccc2)NC(=O)N(CC(=O)NCCC2=CCCCC2)C1=O (centres undefined),-1,2,-8,-90*,1,x,4,91*,-1,95*
CC(=O)Nc1ccccc1-c1nc2cc(C#N)c(C#N)cc2[nH]c1=O,0,17,-6,8,2,-4,x,x,x,x
CC(C)(C)c1ccc(OCC(=O)NCc2ccco2)cc1,-3,12,1,u,0,8,24,88*,10,94*
Cc1ccc(Nc2c([N+](=O)[O-])ccc3nonc23)cc1C,-2,-1,-7,-2,4,44,x,x,x,x
CN1CCc2ccc(NC(=O)c3ccc(C(F)(F)F)cc3)cc2C1,-1,41,3,12,3,-15,x,x,x,x
O=C(NNC(=O)c1ccccc1O)c1ccc(NS(=O)(=O)c2ccc(F)c(F)c2)cc1,-2,14,22,9,2,4,x,x,x,x
CCCc1ccc(S(=O)(=O)N(C)S(=O)(=O)c2ccc(F)cc2)cc1,3,2,-12,u,5,9,45,46,26,99*
CC1(C)C(=O)C=C(N2CCCCC2)c2ccccc21,x,x,-4,x,x,x,x,x,x,x
O=C(c1cccc(S(=O)(=O)NCc2ccccc2)c1)N1CCCCC1,2,0,-1,19,-1,-4,x,x,x,x
O=C(NCCC1=CCCCC1)c1[nH]c(C(F)(F)F)nc1-c1ccccc1,x,x,-9,x,x,x,x,x,x,x
O=C(NCCc1c[nH]c2ccccc12)c1ccc2c(c1)OCO2,22*,42,-3,-85*,-1,-19,16,93*,11,97*
CC1SC(C)C(=O)N(CC(=O)Nc2ccc([N+](=O)[O-])cc2)C1=O (centres undefined),-1,8,0,-94*,3,2,25,99*,19,99*
CCN(c1ccc(NC(=O)CN2C(=O)NC3(CCOc4ccccc43)C2=O)cc1)C(C)C (centres undefined),0,0,-14,-82*,0,-6,-16,u,-9,90*
CCc1ccc(OCC(=O)Nc2ccc(S(=O)(=O)Nc3ccccn3)cc2)cc1,-2,-2,-5,-85*,2,-3,-2,89*,-29,96*
SMILES,NR3A LBD binder,AHR act,H9c2 protect,AI-2 QS modul,NTR1 agonist,Mot1-301 SUMO,JMH597 growth,BB721 lum counter,BB721 growth rt,AI-2 QS JMH597
CCOC(=O)C1=C(COC(=O)c2ccc(Cl)nc2)NC(=O)NC1C (centres undefined),-1,x,3,x,x,x,x,x,x,x
O=C(CSc1nc2c([nH]c3ccccc32)c(=O)n1-c1ccccc1)N1CCOCC1,2,7,4,21,5,-4,x,x,x,x
Cc1occc1C(=O)NCCCc1ccccc1,2,3,-7,-78*,0,10,19,87*,11,91*
O=C(/C=C/c1cccc(Cl)c1)NCc1ccccc1,-2,-1,-2,-89*,0,-13,1,96*,0,97*
COc1cccc(N2CCN(c3ccc4nnc(CCC(=O)Nc5ncccc5C)n4n3)CC2)c1,-1,2,33,10,1,26,x,x,x,x
COc1ccc(Nc2nc3ccc(OC)cc3s2)cc1,28*,-3,-10,-59,0,14,x,x,x,x
CCCNC(=S)Nc1cc2oc3ccccc3c2cc1OC,18*,53*,8,15,6,-5,x,x,x,x
O=C(NCc1ccc2c(c1)CCO2)Nc1ccccc1,3,0,-9,-83*,1,261,-7,96*,0,96*
CC1CCN(C2=C(NS(=O)(=O)c3ccccc3)C(=O)c3ccccc3C2=O)CC1,1,6,-2,29,1,-17,x,x,x,x
COc1ccccc1CN(C(=O)CNC(=O)c1ccco1)C(C(=O)NCC1CCCO1)c1ccc(OC)c(OC)c1 (centres undefined),-2,0,1,27,1,-7,x,x,x,x
COc1ccc(Nc2ccc(OC)cc2)cc1,-16,6,-7,-12,3,-13,x,x,x,x
CC(/C=C/c1ccc2c(c1)OCO2)=N\NC(=O)c1ccccc1,-2,13,4,2,0,5,x,x,x,x
O=C(COC(=O)Cc1ccc2c(c1)OCCO2)Nc1ccc(S(=O)(=O)N2CCCC2)cc1,-16,4,4,-92*,0,-8,57,96*,-35,97*
O=C(Cn1cnc2c(nc3n2CCCCC3)c1=O)Nc1cccc(C(F)(F)F)c1,1,-1,-2,-86*,1,-8,-9,95*,5,96*
Cn1c(=O)c2[nH]c(-c3ccccc3Cl)c(O)c2n(C)c1=O,1,10,4,16,0,-12,x,x,x,x
O=C(Nc1cccc(Cl)c1)OCc1cnc(Cl)s1,-27,5,-16,u,1,-8,18,92*,22,92*
